From the supplement of paper PMC10849652
The full data set covers some 7,900 targets. This sample favours those with a hit. About 0.6% of all pairs of compound and target were hits. Unmarked numbers belong to inactive results.

What was measured:
Assay in all cases: log2 fold change, soluble protein after heating vs DMSO (PISA); higher = thermal stabilisation; K562 cells, 10 uM, 30 min; active = over 0.2 and 3.5 SD of the protein, either way, in both replicates (recomputed)
[1] = compound: CN1CCN(CCOc2cc(OC3CCOCC3)c3c(Nc4c(Cl)ccc5c4OCO5)ncnc3c2)CC1 [saracatinib]
How it was run: (§1)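 Aliquots of K562 cells (2×10^6 cells/mL) treated with 10 μM compound for 30 min were heated for 3 min over 48°C-58°C. After pooling and extraction in PBS with 0.5% NP-40 at 4°C, soluble protein from a 21,000xg, 90 min spin was quantified by TMTpro 16plex LC-MS/MS with channel sums equalised. Thermal stability is expressed against control samples, from duplicates, as a log2 fold change.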

[2] = compound: CN1CCN(c2nc(C3=C(c4c[nH]c5ccccc45)C(=O)NC3=O)c3ccccc3n2)CC1 [sotrastaurin]
How it was run: as §1

[3] = compound: CN1CC[C@H](c2c(O)cc(O)c3c(=O)cc(-c4ccccc4Cl)oc23)[C@H](O)C1 [alvocidib]
How it was run: as §1

[4] = compound: CN1CCc2c(c3ccccc3n2Cc2ccc(C(=O)NO)cc2)C1 [Tubastatin A]
How it was run: as §1

[5] = compound: CNC(=O)C1=CC=CC=C1NC2=NC(=NC=C2Cl)NC3=C(C=C(C=C3)N4CCOCC4)OC
How it was run: as §1

[6] = compound: CNC(=O)c1ccc(Nc2ncc(C(F)(F)F)c(NCc3nccnc3N(C)S(C)(=O)=O)n2)cc1 [defactinib]
How it was run: as §1

[7] = compound: CNCc1ccc(-c2[nH]c3cc(F)cc4c3c2CCNC4=O)cc1 [rucaparib]
How it was run: as §1

[8] = compound: CNc1nc(-c2ccc3c(N)n[nH]c3c2)cc(N2C[C@@H](C(=O)NC3CCCCC3)CC[C@H]2C)n1
How it was run: as §1

[9] = compound: COC(=O)N[C@@H](C)CNc1nccc(-c2cn(C(C)C)nc2-c2cc(Cl)cc(NS(C)(=O)=O)c2F)n1 [encorafenib]
How it was run: as §1

[10] = compound: COC(=O)[C@H](CCSC)NC(=O)C1=C(C=C(C=C1)NC[C@H](CS)N)C2=CC=CC=C2
How it was run: as §1

WASHC3 (UniProt Q9Y3C0)
log2 fold change [1]: 0.055
log2 fold change [2]: 0.026
log2 fold change [3]: 0.077
log2 fold change [4]: 0.054
log2 fold change [5]: 0.004
log2 fold change [6]: -0.02
log2 fold change [7]: -0.022
log2 fold change [8]: -0.02
log2 fold change [9]: -0.005
log2 fold change [10]: 0.008

UBAP1 isoform 4 (UniProt Q9NZ09)
log2 fold change [1]: -0.023
log2 fold change [2]: -0.032
log2 fold change [3]: -0.038
log2 fold change [4]: 0.007
log2 fold change [5]: -0.028
log2 fold change [6]: -0.08
log2 fold change [7]: 0.089
log2 fold change [8]: -0.053
log2 fold change [9]: -0.05
log2 fold change [10]: 0.006

TMTC3 (UniProt Q6ZXV5)
log2 fold change [1]: -0.03
log2 fold change [2]: 0.028
log2 fold change [3]: 0.009
log2 fold change [4]: 0.009
log2 fold change [5]: 0.012
log2 fold change [6]: 0.009
log2 fold change [7]: 0.022
log2 fold change [8]: 0.006
log2 fold change [9]: 0.028
log2 fold change [10]: -0.019

WDR46 (UniProt O15213)
Chain of UniProt O15213 (O15213 whole entry, looked up): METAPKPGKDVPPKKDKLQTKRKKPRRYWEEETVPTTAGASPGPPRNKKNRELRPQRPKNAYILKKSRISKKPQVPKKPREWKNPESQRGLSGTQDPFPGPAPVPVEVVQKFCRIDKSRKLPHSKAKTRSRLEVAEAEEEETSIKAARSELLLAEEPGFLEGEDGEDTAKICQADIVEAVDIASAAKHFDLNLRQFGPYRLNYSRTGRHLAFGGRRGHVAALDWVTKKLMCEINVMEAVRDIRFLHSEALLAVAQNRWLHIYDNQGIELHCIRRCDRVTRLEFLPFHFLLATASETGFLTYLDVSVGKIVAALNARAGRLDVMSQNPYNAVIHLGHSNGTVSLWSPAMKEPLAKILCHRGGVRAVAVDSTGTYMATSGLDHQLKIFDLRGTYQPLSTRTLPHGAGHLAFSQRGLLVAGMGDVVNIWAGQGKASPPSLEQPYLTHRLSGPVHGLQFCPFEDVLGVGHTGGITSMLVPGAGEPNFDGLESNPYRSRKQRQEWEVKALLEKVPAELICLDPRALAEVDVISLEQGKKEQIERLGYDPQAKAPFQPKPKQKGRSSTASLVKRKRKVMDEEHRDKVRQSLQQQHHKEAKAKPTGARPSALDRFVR
log2 fold change [1]: -0.095
log2 fold change [2]: 0.003
log2 fold change [3]: 0.387
log2 fold change [4]: 0.101
log2 fold change [5]: 0.101
log2 fold change [6]: 0.39
log2 fold change [7]: 0.289
log2 fold change [8]: 0.084
log2 fold change [9]: 0.128
log2 fold change [10]: -0.015

VPS52 (UniProt Q8N1B4)
Chain of UniProt Q8N1B4 (Q8N1B4 whole entry, looked up): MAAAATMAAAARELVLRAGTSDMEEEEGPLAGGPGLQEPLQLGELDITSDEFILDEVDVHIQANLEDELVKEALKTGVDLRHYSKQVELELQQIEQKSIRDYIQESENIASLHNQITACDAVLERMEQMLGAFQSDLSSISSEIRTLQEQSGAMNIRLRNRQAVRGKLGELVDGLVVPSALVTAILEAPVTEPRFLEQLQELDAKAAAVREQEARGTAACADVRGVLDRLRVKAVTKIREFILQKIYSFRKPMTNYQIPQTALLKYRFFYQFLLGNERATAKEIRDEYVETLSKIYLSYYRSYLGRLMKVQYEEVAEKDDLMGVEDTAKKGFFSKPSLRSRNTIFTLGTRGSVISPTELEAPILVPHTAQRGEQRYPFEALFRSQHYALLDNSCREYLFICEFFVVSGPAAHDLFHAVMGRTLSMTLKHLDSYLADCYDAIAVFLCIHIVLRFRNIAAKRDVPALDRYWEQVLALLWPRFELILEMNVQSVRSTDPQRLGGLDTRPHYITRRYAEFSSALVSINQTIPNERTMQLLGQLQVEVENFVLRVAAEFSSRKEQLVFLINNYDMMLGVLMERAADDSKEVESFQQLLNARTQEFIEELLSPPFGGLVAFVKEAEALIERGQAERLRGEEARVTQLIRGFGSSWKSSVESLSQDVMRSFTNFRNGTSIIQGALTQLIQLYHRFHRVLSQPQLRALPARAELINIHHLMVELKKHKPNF
log2 fold change [1]: -0.012
log2 fold change [2]: -0.107
log2 fold change [3]: -0.061
log2 fold change [4]: 0.074
log2 fold change [5]: -0.047
log2 fold change [6]: -0.031
log2 fold change [7]: 0.121
log2 fold change [8]: -0.01
log2 fold change [9]: 0.02
log2 fold change [10]: -0.072

TRAM1 (UniProt Q15629)
log2 fold change [1]: -0.007
log2 fold change [2]: -0.025
log2 fold change [3]: -0.02
log2 fold change [4]: -0.052
log2 fold change [5]: -0.208
log2 fold change [6]: -0.029
log2 fold change [7]: -0.132
log2 fold change [8]: 0
log2 fold change [9]: 0.179
log2 fold change [10]: -0.052

XPO5 (UniProt Q9HAV4)
Chain of UniProt Q9HAV4 (Q9HAV4 whole entry, looked up): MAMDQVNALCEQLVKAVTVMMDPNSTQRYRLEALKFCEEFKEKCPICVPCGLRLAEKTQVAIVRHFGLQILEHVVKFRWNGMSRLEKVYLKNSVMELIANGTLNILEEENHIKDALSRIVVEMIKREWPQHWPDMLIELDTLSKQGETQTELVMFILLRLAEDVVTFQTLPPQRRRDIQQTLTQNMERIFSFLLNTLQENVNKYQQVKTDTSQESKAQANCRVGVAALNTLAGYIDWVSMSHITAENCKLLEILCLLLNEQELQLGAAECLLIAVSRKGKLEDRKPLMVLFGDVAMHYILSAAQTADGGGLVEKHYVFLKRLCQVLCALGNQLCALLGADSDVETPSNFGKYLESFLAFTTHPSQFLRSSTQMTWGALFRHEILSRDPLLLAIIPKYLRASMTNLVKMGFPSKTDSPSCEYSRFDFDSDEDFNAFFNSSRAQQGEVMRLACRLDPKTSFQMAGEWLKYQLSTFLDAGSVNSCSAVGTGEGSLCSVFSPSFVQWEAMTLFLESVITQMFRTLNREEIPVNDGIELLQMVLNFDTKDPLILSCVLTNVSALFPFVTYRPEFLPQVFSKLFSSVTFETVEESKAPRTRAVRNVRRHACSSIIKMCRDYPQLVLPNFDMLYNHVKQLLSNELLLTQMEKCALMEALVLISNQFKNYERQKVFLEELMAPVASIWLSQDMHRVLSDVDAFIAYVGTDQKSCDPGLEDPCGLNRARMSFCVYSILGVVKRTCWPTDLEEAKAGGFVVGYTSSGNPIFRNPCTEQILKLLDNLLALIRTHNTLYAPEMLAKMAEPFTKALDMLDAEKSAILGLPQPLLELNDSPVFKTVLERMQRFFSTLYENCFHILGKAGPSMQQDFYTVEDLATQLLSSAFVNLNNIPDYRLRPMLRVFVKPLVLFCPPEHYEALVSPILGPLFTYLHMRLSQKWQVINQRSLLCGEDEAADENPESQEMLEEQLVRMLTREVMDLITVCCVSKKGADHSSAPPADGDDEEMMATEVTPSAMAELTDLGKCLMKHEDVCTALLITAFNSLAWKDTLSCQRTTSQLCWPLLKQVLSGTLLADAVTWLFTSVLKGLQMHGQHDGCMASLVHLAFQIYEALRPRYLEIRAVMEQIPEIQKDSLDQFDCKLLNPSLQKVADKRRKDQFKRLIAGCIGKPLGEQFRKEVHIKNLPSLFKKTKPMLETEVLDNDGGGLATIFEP
log2 fold change [1]: 0
log2 fold change [2]: -0.087
log2 fold change [3]: -0.102
log2 fold change [4]: -0.03
log2 fold change [5]: 0.008
log2 fold change [6]: -0.142
log2 fold change [7]: -0.028
log2 fold change [8]: 0.026
log2 fold change [9]: 0.054
log2 fold change [10]: -0.004

TRIP10 (UniProt Q15642)
Chain of UniProt Q15642 (Q15642 whole entry, looked up): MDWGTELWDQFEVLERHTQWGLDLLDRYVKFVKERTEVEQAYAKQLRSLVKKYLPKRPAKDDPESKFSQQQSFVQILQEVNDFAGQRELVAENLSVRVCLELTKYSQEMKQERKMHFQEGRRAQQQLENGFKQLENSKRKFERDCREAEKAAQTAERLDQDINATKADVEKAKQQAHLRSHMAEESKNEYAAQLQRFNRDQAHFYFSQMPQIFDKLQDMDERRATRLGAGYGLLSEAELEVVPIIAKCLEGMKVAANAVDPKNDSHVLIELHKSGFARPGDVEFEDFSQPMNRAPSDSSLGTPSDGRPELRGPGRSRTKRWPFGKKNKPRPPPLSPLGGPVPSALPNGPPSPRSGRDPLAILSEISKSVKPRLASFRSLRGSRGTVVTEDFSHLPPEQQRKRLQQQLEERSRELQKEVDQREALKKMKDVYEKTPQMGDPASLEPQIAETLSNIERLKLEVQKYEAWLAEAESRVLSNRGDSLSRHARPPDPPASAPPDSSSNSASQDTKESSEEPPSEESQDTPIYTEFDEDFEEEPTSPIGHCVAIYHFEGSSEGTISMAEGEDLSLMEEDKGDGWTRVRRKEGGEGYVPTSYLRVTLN
log2 fold change [1]: 0.036
log2 fold change [2]: -0.014
log2 fold change [3]: -0.011
log2 fold change [4]: 0
log2 fold change [5]: 0.027
log2 fold change [6]: -0.029
log2 fold change [7]: 0.006
log2 fold change [8]: 0.046
log2 fold change [9]: 0.038
log2 fold change [10]: -0.005

WDR7 (UniProt Q9Y4E6)
log2 fold change [1]: 0.024
log2 fold change [2]: 0.041
log2 fold change [3]: 0.04
log2 fold change [4]: -0.047
log2 fold change [5]: -0.114
log2 fold change [6]: -0.3
log2 fold change [7]: 0.128
log2 fold change [8]: -0.015
log2 fold change [9]: -0.174
log2 fold change [10]: -0.373

TUBA4A (UniProt P68366)
log2 fold change [1]: 0.045
log2 fold change [2]: -0.012
log2 fold change [3]: -0.048
log2 fold change [4]: -0.051
log2 fold change [5]: -0.039
log2 fold change [6]: -0.024
log2 fold change [7]: -0.046
log2 fold change [8]: 0.038
log2 fold change [9]: -0.012
log2 fold change [10]: 0.013

XPNPEP3 (UniProt Q9NQH7)
Chain of UniProt Q9NQH7 (Q9NQH7 whole entry, looked up): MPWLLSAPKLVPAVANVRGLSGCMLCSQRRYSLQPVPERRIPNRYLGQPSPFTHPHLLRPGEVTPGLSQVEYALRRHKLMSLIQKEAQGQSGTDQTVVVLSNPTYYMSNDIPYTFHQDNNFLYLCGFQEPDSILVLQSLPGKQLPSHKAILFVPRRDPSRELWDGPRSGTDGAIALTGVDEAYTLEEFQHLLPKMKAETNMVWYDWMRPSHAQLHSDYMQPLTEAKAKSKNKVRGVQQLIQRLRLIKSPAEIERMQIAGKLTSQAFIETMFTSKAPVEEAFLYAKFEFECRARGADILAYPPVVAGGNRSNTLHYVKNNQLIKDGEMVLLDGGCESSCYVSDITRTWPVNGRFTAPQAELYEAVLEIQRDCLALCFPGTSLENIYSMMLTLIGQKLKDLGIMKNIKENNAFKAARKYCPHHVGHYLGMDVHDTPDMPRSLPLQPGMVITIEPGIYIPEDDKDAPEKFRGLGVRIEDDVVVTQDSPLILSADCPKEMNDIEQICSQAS
log2 fold change [1]: 0.022
log2 fold change [2]: -0.017
log2 fold change [3]: -0.029
log2 fold change [4]: -0.021
log2 fold change [5]: 0
log2 fold change [6]: -0.033
log2 fold change [7]: -0.018
log2 fold change [8]: -0.035
log2 fold change [9]: -0.005
log2 fold change [10]: 0.038

UBE2S (UniProt Q16763)
Chain of UniProt Q16763 (Q16763 whole entry, looked up): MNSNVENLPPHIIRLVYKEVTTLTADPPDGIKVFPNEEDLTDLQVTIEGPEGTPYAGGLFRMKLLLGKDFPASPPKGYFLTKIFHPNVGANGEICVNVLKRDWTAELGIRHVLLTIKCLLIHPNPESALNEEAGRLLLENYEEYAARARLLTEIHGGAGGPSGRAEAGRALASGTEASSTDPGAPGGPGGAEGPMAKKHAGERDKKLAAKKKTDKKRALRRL
log2 fold change [1]: -0.001
log2 fold change [2]: -0.023
log2 fold change [3]: -0.078
log2 fold change [4]: 0.2
log2 fold change [5]: -0.016
log2 fold change [6]: -0.082
log2 fold change [7]: -0.051
log2 fold change [8]: -0.041
log2 fold change [9]: 0.022
log2 fold change [10]: -0.007

UBA1 (UniProt P22314)
Chain of UniProt P22314 (P22314 whole entry, looked up): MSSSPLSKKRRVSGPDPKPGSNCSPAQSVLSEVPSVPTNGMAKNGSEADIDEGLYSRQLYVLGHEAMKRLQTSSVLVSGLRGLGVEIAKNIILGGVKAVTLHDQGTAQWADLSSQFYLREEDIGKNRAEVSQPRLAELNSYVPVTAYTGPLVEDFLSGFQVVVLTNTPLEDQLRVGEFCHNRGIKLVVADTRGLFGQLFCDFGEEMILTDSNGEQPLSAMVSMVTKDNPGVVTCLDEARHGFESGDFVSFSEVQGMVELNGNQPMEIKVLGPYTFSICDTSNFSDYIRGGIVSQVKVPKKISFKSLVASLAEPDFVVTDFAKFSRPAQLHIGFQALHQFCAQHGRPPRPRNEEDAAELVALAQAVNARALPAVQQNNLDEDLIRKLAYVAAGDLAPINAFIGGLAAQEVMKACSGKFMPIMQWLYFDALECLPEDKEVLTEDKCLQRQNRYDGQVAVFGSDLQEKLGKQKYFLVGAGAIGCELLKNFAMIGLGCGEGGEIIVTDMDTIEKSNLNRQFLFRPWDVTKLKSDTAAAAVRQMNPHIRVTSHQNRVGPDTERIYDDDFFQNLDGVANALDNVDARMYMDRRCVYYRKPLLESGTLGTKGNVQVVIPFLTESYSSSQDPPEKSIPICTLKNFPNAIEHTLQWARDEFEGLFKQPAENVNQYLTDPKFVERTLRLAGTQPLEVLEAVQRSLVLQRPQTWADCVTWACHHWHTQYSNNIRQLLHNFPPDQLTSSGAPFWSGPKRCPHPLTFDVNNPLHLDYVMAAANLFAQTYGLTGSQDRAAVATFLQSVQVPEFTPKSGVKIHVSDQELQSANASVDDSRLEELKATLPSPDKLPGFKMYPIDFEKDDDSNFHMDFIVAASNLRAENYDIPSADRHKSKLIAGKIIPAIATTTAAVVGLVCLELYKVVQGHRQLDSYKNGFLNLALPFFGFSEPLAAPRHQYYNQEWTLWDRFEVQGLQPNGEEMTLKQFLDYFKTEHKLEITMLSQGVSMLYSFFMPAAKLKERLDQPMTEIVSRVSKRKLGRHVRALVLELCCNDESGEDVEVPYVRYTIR
log2 fold change [1]: -0.048
log2 fold change [2]: -0.17
log2 fold change [3]: -0.127
log2 fold change [4]: -0.052
log2 fold change [5]: 0.015
log2 fold change [6]: -0.058
log2 fold change [7]: -0.019
log2 fold change [8]: 0.055
log2 fold change [9]: 0.149
log2 fold change [10]: -0.057

UGDH (UniProt O60701)
log2 fold change [1]: -0.036
log2 fold change [2]: -0.284 (active)
log2 fold change [3]: -0.273
log2 fold change [4]: 0.004
log2 fold change [5]: -0.085
log2 fold change [6]: -0.209
log2 fold change [7]: -0.089
log2 fold change [8]: 0.074
log2 fold change [9]: 0.087
log2 fold change [10]: -0.038

XRCC5 (UniProt P13010)
log2 fold change [1]: -0.057
log2 fold change [2]: -0.332
log2 fold change [3]: -0.214
log2 fold change [4]: 0.173
log2 fold change [5]: -0.032
log2 fold change [6]: -0.37
log2 fold change [7]: 0.07
log2 fold change [8]: 0.048
log2 fold change [9]: 0.21
log2 fold change [10]: -0.067

UBE2E3 (UniProt Q969T4)
log2 fold change [1]: -0.03
log2 fold change [2]: -0.044
log2 fold change [3]: -0.085
log2 fold change [4]: -0.074
log2 fold change [5]: 0.067
log2 fold change [6]: -0.162
log2 fold change [7]: -0.014
log2 fold change [8]: -0.022
log2 fold change [9]: 0.017
log2 fold change [10]: -0.067
